Data on 40 sequences can be found in the supplement of paper PMC6555819.

This test deals with FXR:RXRa (NR concentration 270 nM, RXRa partner concentration 90 nM). Description: PBM binding z-score (relative to random genomic background probes); higher = stronger binding; sequences stand for … in GC…GCGATTGACAGCGTAGAATGAAGG
An outline of the steps: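 Regression normalization was applied to scanned fluorescence from custom Agilent 4×180K protein-binding microarrays. Before scanning, arrays were incubated 1 h with ligand-free nuclear receptor dimers, and binding was detected with antibodies against each partner (one per run). Binding z-scores use the random background probes as reference.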
ATCTCTAGGTAAAGATAGTTCGGTGAATGCAAAT: the PBM binding z-score was 0.128. The figure for TCTAGCAGTCCAGAGGGTCACTCAAGAGGTACGG is 0.754; for CCTAGCAGGCCAATCTGGGACACTCAAGGCTTGA it is 0.127. As for TCTGACAGGTGAAGGTAACTCAGGTACGCAGTCG, the PBM binding z-score worked out at 0.497. TATACAGGCTCAAAGGCCAGAGTACGAATGTCGA had a PBM binding z-score of -0.0411. Take GGAACGAGGGCATTCGAGTTAATAGCATGGCGAT: the PBM binding z-score stood at 1.38.

On to CCTACTGGGCCAATGGTCATTGATTCCAATGCTC, for which the PBM binding z-score was -0.623.

As for GCTGCTAGGTCAACTGATGGTCGGCTAAAGCTCG, the PBM binding z-score was 3.88. Next, ACTCGGAGGACCAAGGTCAGAGCTACGCCAGTGA: 1.21; GGAACGAAGGCAAAGTTGATAGCATCTGTCGACG: -0.685. The figure for GGAACGAGGGCATGCGAGTTGATAGCATGGCGAT is 0.758. Next, TCTTGTAGATCACGCAGGTTAAGAAAGCCTGAGT: 0.613; TCTTGTAGAACAAGCAGGTTAAGAAAGCCTGAGT: 0.0411.

With AATACCGGGTCATCGTAGGCCAGAGTACGCACAG, the PBM binding z-score came out at 6.17. As to CCTAGCAGGCCAATCTGAGTCACTCAAGGCTTGA, the PBM binding z-score was -0.524. Next, AGTCAAAGTTCATCTAGGTAAGGTAAGATATGCT: 6.12; AGAACAAGGGCAATGAGTTGATAGCACGGGTGGC: 0.13; CAAACTAGGGCACAGAGGTCAAAGTCCGTGCGTA: 5.59. ATCGAAAGGTCGACGGGGTGAGTATACACCGTTT displayed a PBM binding z-score of 4.95.

TAGCCGAGGTCATGGGCCAGTATACCACGCGAAC yielded a PBM binding z-score of 7.63. Next, TCTAGTTGGTCACGGAGGTAACACACGACGGGTA: 0.499. The figure for CCTACTGGGCCAGGGTCATTGATCAGTCAAAGCA is 2.51; for TCTGCTAGGTCAACGATGGACAGCTAATCTGCTA it is 3.08; for TCATATAGGTAAAGGTTAAAGTCGAACGATATGA it is 2.25. The figure for ACTAGTAGGCCAAGTTTGGGTCACTCAAACAAAG is 0.368; for TCTTGTAGAACAGCAGGTTAAGAAAGCTGGCCAA it is -0.25; for CCTATTAGTTGACCATAAGGGCTACCGAAGCTCG it is 0.118. The sequence GCAGACAGGTGAAACGCGGGTAACTCAGGGTGGC yielded a PBM binding z-score of 0.0652.

In turn, CCTAGTTGGTCAGGAGGTCAAACACCGGATATGA registered a PBM binding z-score of 4.57. The figure for TCGAGTAGGTTACAAATGGGGCATTCAGCTTTCT is 0.181; for GCTGCTAGGTCAGGTAGGTCAGCTAACGGGTACG it is 2.1; for CCTAGTTGGTGAAGGTCACACACGCTATAGGTAC it is 2.89.

In turn, CTACCAAGGTGAACAAGGCCGTTGATTACTATTC displayed a PBM binding z-score of 0.303. Next, TATACAGGGTCAAAGGCCAGAGTCCGAATGTCGA: 6.58; CGTCCAAGGTCAAAGGTCAGTGTAGAGATGACGG: 8.42; GTACGAAGGTGAATAGGTCGTTGATGAGTAGGCG: 0.531. The sequence CCTTACGGGTCAAGGTTATAGTACGGGTGGTACG yielded a PBM binding z-score of 6.07.

Take ACAATGAGGTTATTAAGATCAGGGAATTGCGGTC: the PBM binding z-score is 1.54. In turn, TCGAGTAGGTTACCAATGGGGCACTCAGCTTTCT came in with a PBM binding z-score of -0.431. The figure for CCTACTGGGCCATTCAGAGGTCCTTGATCATATG is -0.359.
